Assay in all cases: difference in mean normalized H2B-mRuby nuclear fluorescence intensity relative to DMSO control (normalized intensity difference (DMSO = 0)); higher = stronger increase in transgene reporter fluorescence
Common to all, as to settings: 24 h

The test system of one assay is H1299. The procedure, abridged:
(§1)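 Each value is the shift in mean per-nucleus normalized H2B-mRuby intensity relative to DMSO-treated cells. Cancer cell lines carrying stable, lentivirally transduced H2B-mRuby2 under hygromycin selection were exposed to drug for 24 h, with DMSO kept equal across wells. Unstained cells were imaged on a Leica DMI8 with bright-field autofocus, using 541–551 nm excitation and 565–605 nm emission. Data come from about 3 repeats of 4 fields each.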

A further assay concerns LN-18. The method, boiled down: as §1
A further assay has as its system SK-OV-3. The procedure, abridged: as §1

Molecules are shown by their SMILES.

Consider `Cc1[nH]c2ccccc2c1CCNCc1ccc(/C=C/C(=O)NO)cc1` (concentration unit: nM), for which the difference in the assay on H1299 (concentration: 10) stood at 0.43; with H1299 (concentration: 25), 0.738; in the assay on H1299 (concentration: 50), 0.733; with H1299 (concentration: 100) it was 0.864; in the assay on H1299 (concentration: 250), 0.886; in the assay with H1299 (concentration: 500) it was 0.923. Also, the difference worked out at 0.22 with LN-18 (concentration: 10); 0.459 in the assay on LN-18 (concentration: 50); 0.491 in the assay with LN-18 (concentration: 100); 0.528 in the assay on LN-18 (concentration: 250); 0.494 with LN-18 (concentration: 500); 0.269 in the assay on SK-OV-3 (concentration: 10). The difference worked out at 1.12 in the assay with SK-OV-3 (concentration: 50), 1.16 in the assay with SK-OV-3 (concentration: 100), 1.1 in the assay with SK-OV-3 (concentration: 250) and 1.13 in the assay with SK-OV-3 (concentration: 500).

For the molecule `Nc1ncn([C@@H]2O[C@H](CO)[C@@H](O)[C@H]2O)c(=O)n1` (concentration unit: uM), the difference with LN-18 (concentration: 1) is 0.03; with LN-18 (concentration: 2.5), 0.0353; in the assay on LN-18 (concentration: 5), 0.0211; with LN-18 (concentration: 10) it was 0.0474; with LN-18 (concentration: 20), 0.00195; in the assay on SK-OV-3 (concentration: 1) it was 0.0139. For the same molecule, the difference in the assay on SK-OV-3 (concentration: 2.5) is -0.0364; in the assay with SK-OV-3 (concentration: 5), 0.0517; in the assay on SK-OV-3 (concentration: 10), 0.126; with SK-OV-3 (concentration: 20) it was 0.105.

In the case of `COc1cc(Nc2ncc3c(n2)-c2ccc(Cl)cc2C(c2c(F)cccc2OC)=NC3)ccc1C(=O)O` (concentration unit: nM), the difference in the assay on H1299 (concentration: 10) is -0.0235; with H1299 (concentration: 50), -0.0295; with H1299 (concentration: 250), 0.00737; with H1299 (concentration: 500) it was 0.159; in the assay on H1299 (concentration: 1000) it was 0.136.

With `COc1cc([C@@H]2c3cc4c(cc3[C@@H](O[C@@H]3O[C@@H]5CO[C@@H](C)O[C@H]5[C@H](O)[C@H]3O)[C@H]3COC(=O)[C@H]23)OCO4)cc(OC)c1O` (concentration unit: uM), the difference with H1299 (concentration: 0.5) came to 0.147; with H1299 (concentration: 1) it was 0.0921; in the assay with H1299 (concentration: 2.5), 0.108; in the assay on H1299 (concentration: 5), 0.206; in the assay with H1299 (concentration: 10), 0.153; in the assay on H1299 (concentration: 20), 0.189. In addition, the difference in the assay on LN-18 (concentration: 1) stood at 0.0338; in the assay with LN-18 (concentration: 2.5) it was 0.04; in the assay with LN-18 (concentration: 5) it was 0.0489; with LN-18 (concentration: 10) it was 0.0688; in the assay with LN-18 (concentration: 20), 0.0487; in the assay with SK-OV-3 (concentration: 1), 0.0528. Also, the difference came to 0.00327 in the assay on SK-OV-3 (concentration: 2.5), 0.00917 in the assay with SK-OV-3 (concentration: 5), 0.159 in the assay on SK-OV-3 (concentration: 10) and 0.266 in the assay on SK-OV-3 (concentration: 20).

For the molecule `COc1cc2ncnc(Nc3ccc(F)c(Cl)c3)c2cc1OCCCN1CCOCC1` (concentration unit: uM), the difference was -0.0187 with H1299 (concentration: 1); 0.0302 in the assay on H1299 (concentration: 2.5); -0.00342 in the assay on H1299 (concentration: 5); 0.0329 in the assay with H1299 (concentration: 10); 0.0679 with H1299 (concentration: 20); 0.099 in the assay with LN-18 (concentration: 1). Also, the difference in the assay with LN-18 (concentration: 2.5) is 0.00859; in the assay with LN-18 (concentration: 5) it was 0.0147; with LN-18 (concentration: 10) it was 0.0212; in the assay on LN-18 (concentration: 20), 0.00315; in the assay on SK-OV-3 (concentration: 1), 0.00612; with SK-OV-3 (concentration: 2.5), -0.00968. Further, the difference turned out to be 0.0329 in the assay with SK-OV-3 (concentration: 5), 0.0831 in the assay on SK-OV-3 (concentration: 10) and 0.0836 in the assay on SK-OV-3 (concentration: 20).

As to `C[C@@H](Oc1cc(-c2cnn(C3CCNCC3)c2)cnc1N)c1c(Cl)ccc(F)c1Cl` (concentration unit: uM), the difference was 0.0337 in the assay with H1299 (concentration: 0.25); -0.111 in the assay with H1299 (concentration: 1); -0.0387 in the assay with H1299 (concentration: 2.5); 0.194 in the assay with H1299 (concentration: 5); 0.228 in the assay with H1299 (concentration: 10).

As to `CO[C@H]1C[C@@H]2CC[C@@H](C)[C@@](O)(O2)C(=O)C(=O)N2CCCC[C@H]2C(=O)O[C@H]([C@H](C)C[C@@H]2CC[C@@H](O)[C@H](OC)C2)CC(=O)[C@H](C)/C=C(\C)[C@@H](O)[C@@H](OC)C(=O)[C@H](C)C[C@H](C)/C=C/C=C/C=C/1C` (concentration unit: nM), the difference in the assay with H1299 (concentration: 2.5) is -0.0109; with H1299 (concentration: 10) it was 0.177; with H1299 (concentration: 25), 0.0761; with H1299 (concentration: 50), 0.0674; in the assay on H1299 (concentration: 250), 0.0406.

As to `COc1cccc2c1C(=O)c1c(O)c3c(c(O)c1C2=O)C[C@@](O)(C(=O)CO)C[C@@H]3O[C@H]1C[C@H](N)[C@H](O)[C@H](C)O1` (concentration unit: nM), the difference in the assay on H1299 (concentration: 25) is 0.0124; in the assay with H1299 (concentration: 100) it was 0.112; with H1299 (concentration: 250) it was 0.0484; with H1299 (concentration: 1000), 0.0826; with H1299 (concentration: 2500), 0.218; in the assay with LN-18 (concentration: 25), -0.017. In addition, the difference is -0.0175 with LN-18 (concentration: 100); 0.0434 with LN-18 (concentration: 250); 0.361 in the assay on LN-18 (concentration: 1000); 0.899 in the assay with LN-18 (concentration: 2500); -0.00185 with SK-OV-3 (concentration: 25); 0.13 with SK-OV-3 (concentration: 100). Also, the figures for the difference in the assay with SK-OV-3 (concentration: 250), in the assay on SK-OV-3 (concentration: 1000) and in the assay on SK-OV-3 (concentration: 2500) were 0.133, 0.252 and 0.93, respectively.

Take `Cn1c(=O)n(-c2ccc(C(C)(C)C#N)cc2)c2c3cc(-c4cnc5ccccc5c4)ccc3ncc21` (concentration unit: nM): the difference in the assay with H1299 (concentration: 10) stood at 0.158; with H1299 (concentration: 50) it was 0.191; with H1299 (concentration: 100), 0.157; with H1299 (concentration: 250), 0.0684; in the assay with H1299 (concentration: 500) it was 0.0286.

For `CNC(=O)c1cc(Oc2ccc(NC(=O)Nc3ccc(Cl)c(C(F)(F)F)c3)cc2)ccn1` (concentration unit: uM), the difference in the assay with H1299 (concentration: 1) was 0.0342; with H1299 (concentration: 2.5) it was -0.0184; in the assay with H1299 (concentration: 5), -0.0837; with H1299 (concentration: 10), -0.0051; with H1299 (concentration: 25) it was -0.155.

As to `N#CC[C@H](C1CCCC1)n1cc(-c2ncnc3[nH]ccc23)cn1` (concentration unit: uM), the difference is 0.0876 in the assay with H1299 (concentration: 1); -0.0462 in the assay on H1299 (concentration: 2.5); -0.0185 in the assay on H1299 (concentration: 5); -0.0963 in the assay with H1299 (concentration: 10); 0.115 in the assay with H1299 (concentration: 25).

Consider `C[C@@H]1C[C@H](N)C[C@H](c2ccncc2NC(=O)c2ccc(F)c(-c3c(F)cccc3F)n2)C1`, for which the difference with H1299 (concentration: 1) turned out to be 0.00842; in the assay on H1299 (concentration: 2.5) it was 0.0956; in the assay with H1299 (concentration: 5), 0.0409; with H1299 (concentration: 10), 0.137; in the assay on H1299 (concentration: 25), 0.227.

`Cc1nc(Nc2ncc(C(=O)Nc3c(C)cccc3Cl)s2)cc(N2CCN(CCO)CC2)n1` (concentration unit: nM): the difference is 0.0292 with LN-18 (concentration: 25); 0.0217 in the assay with LN-18 (concentration: 100); 0.0754 in the assay on LN-18 (concentration: 250); 0.0482 in the assay with LN-18 (concentration: 1000); -0.0509 in the assay on LN-18 (concentration: 2500); 0.111 in the assay with SK-OV-3 (concentration: 25). Moreover, the difference in the assay with SK-OV-3 (concentration: 100) was determined as 0.606; in the assay with SK-OV-3 (concentration: 250), 0.528; with SK-OV-3 (concentration: 1000), 0.636; in the assay with SK-OV-3 (concentration: 2500), 0.551.

For `O=C(/C=C/c1cccc(S(=O)(=O)Nc2ccccc2)c1)NO` (concentration unit: uM), the difference in the assay on H1299 (concentration: 0.25) came out at 0.186; with H1299 (concentration: 0.5), 0.231; with H1299 (concentration: 1), 0.491; in the assay with H1299 (concentration: 2.5) it was 0.854; with H1299 (concentration: 5), 1.19.

In the case of `CNC(=O)c1ccccc1Sc1ccc2c(/C=C/c3ccccn3)n[nH]c2c1` (concentration unit: uM), the difference with H1299 (concentration: 1) was -0.0324; in the assay with H1299 (concentration: 2.5), 0.0393; in the assay on H1299 (concentration: 5) it was 0.159; with H1299 (concentration: 10), 0.14; with H1299 (concentration: 20), 0.156.

These data come from the supplement of paper PMC11026393.
